Assay results taken from PubChem BioAssay (NCATS).
Results filed as inconclusive are left out. Entries that show only a call come without a potency. A number with no mark means an inactive call. Active and inactive are the calls of the source. The call rests on the fitted dose curve; in most records, active means well fitted cell-killing curve with a large enough effect; inconclusive means small, poorly fitted or top-dose-only effect; inactive means flat fitted curve, though single readings scatter.

Assay: qHTS of pediatric cancer cell lines to identify multiple opportunities for drug repurposing: Primary screen for DAOY cells (AID 1347090); further: nearly all actives have a fitted effect of over 55% in size
Conditions: DAOY medulloblastoma viability, CellTiter-Glo luminescence, 48 h; series mostly up to 46 µM
Excerpt: Drug repurposing or repositioning has been offered as a strategy for drug development in oncology programs. This approach has special potential for childhood cancers and other rare or orphan diseases, where the expected return on new drug development has been a disincentive to pharmaceuticals.
In this project we exploit the poly-pharmacology of drugs to discover new indications via phenotypic screening of a panel of 19 well-characterized cell lines derived from solid tumors seen in children and adolescents. The goal is to identify approved drugs with previously unrecognized anticancer properties that has the potential to reveal new mechanisms and biological processes involved in carcinogenesis or drug resistance. We employed a titration-based paradigm (quantitative high-throughput screening or qHTS), where all compounds were tested at multiple concentrations for their effect on cell viability. Concentration-response curves (CRCs) were derived directly from the primary screen, and both potency and efficacy values were used to identify compounds with robust bioactivity profiles. We screened the NIH Chemical Genomics Center (NCGC) Pharmaceutical Collection (NPC) and Mechanism Interrogation Plate (MIPE) small molecule collections of approved and investigational compounds against these cell lines; and measured metabolically active cells after 48 hours of compound treatment as a proxy for cell viability.
Assay Submitter: Nathalia J. Martinez, National Center for Advancing Translational Sciences, National Institutes of Health, Rockville, MD, USA; email: natalia.martinez@nih.gov
[1] Shen, M et al. Quantitative high-throughput phenotypic screening of pediatric cancer cell lines identifies multiple opportunities for drug repurposing. Oncotarget 2017 Dec 19;9(4):4758-4772. PMID 29435139.
The cells were obtained from University of North Carolina (UNC), Pediatric Preclinical Testing Program (PPT), and Coriell Institute (CI).
qHTS cell viability assay:
Cells were assayed in growth media at a density of 500-1,000 cells/well. Five microliters of cells were dispensed into 1,536-well, white, solid-bottom, TC-treated plates (Greiner Bio One) using a multidrop dispenser and incubated at 37 degrees C, 5% CO2, under a humidified atmosphere for 5 hours. Twenty-three nanoliters of compounds and controls (neutral control DMSO or positive control bortezomib at final concentration of 2.3 µM) were subsequently transferred by Kalypsys pintool. For primary screens, the MIPE collection was tested at 11-point dilutions (final concentrations range from 0.78 nM to 46 µM) and the NPC collection at 8-point dilutions (final concentrations range from 0.59 nM to 46 µM). Compounds tested in follow-up screens were assayed at 11-point dilutions. Cells were incubated for 48 hours, followed by addition of 3 uL of CellTiter-Glo (Promega). After a 15 min incubation at room temperature, samples were analyzed for luminescence intensity using a ViewLux High-throughput CCD imager equipped with clear filters.
Potency means the concentration at half of the fitted maximal effect.

SMILES	Potency	activity change, negative = cytotoxic
CN[C@@H](C)[C@H]1[C@H](O)C[C@@]2(C)[C@@H]3CC[C@H]4C(C)(C)[C@@H](NC)CC[C@@]45C[C@@]35CC[C@]12C	inactive	–
COc1cc(C=CC(=O)O)ccc1O	inactive	–
CN(C)c1ccccc1CN1CCCN(Cc2ccccc2N(C)C)C1c1ccncc1	inactive	–
CCC(c1ccc(O)cc1)C(CC)c1ccc(O)cc1 (stereo not given)	0.59 µM (active)	–
CS(=O)(=O)c1ccc(C2=C(c3ccccc3)C(=O)OC2)cc1	inactive	–
CC(C)C[C@@H](N)[C@H](O)C(=O)N[C@H](C(=O)N[C@H](C(=O)N[C@@H](CC(=O)O)C(=O)O)C(C)C)C(C)C	inactive	–
Cc1cc2c(cc1C1(c3ccc(C(=O)O)cn3)CC1)C(C)(C)CCC2(C)C	inactive	–
CN1N=C(N)c2cn([C@@H]3O[C@H](COP(=O)(O)O)[C@@H](O)[C@@H]3O)c3ncnc1c23	14.8 µM (active)	–
OC[C@H]1O[C@@H](O[C@H]2[C@@H](O)[C@@](O)(CO)O[C@@H]2CO)[C@H](O)[C@@H](O)[C@@H]1O	inactive	–
C=CCc1cccc(C=NNC(=O)CN2CCN(Cc3ccccc3)CC2)c1O	18.7 µM (active)	–
CNC1[C@H](O)C(O[C@@H]2C(O)C(O[C@H]3O[C@H]([C@@H](C)NC)CC[C@H]3N)[C@@H](N)C[C@H]2N)OC[C@]1(C)O (stereo not given in full)	inactive	–
CCC[C@@H](NC(=O)[C@@H]1[C@H]2CCC[C@@H]2CN1C(=O)[C@@H](NC(=O)[C@@H](NC(=O)c1cnccn1)C1CCCCC1)C(C)(C)C)C(=O)C(=O)NC1CC1	inactive	–
CCN1C[C@H](C)n2c(c(O)c3c(=O)n(Cc4ccc(F)c(Cl)c4)nc(C(=O)NC)c32)C1=O	inactive	–
CCNC(=O)[C@H]1O[C@@H](n2cnc3c(N)nc(NCCc4ccc(CCC(=O)O)cc4)nc32)[C@H](O)[C@H]1O	inactive	–
CNC(=O)c1ccc2c(C(=Nc3cccc(CN(C)C)c3)c3ccccc3)c(O)[nH]c2c1	inactive	–
Clc1ccc(C2(c3ccc(-c4cn[nH]c4)cc3)CCNCC2)cc1	23.5 µM (active)	–
CO[C@H]1C=CO[C@@]2(C)Oc3c(C)c(O)c4c(O)c(c(C=NN5CCN(C)CC5)c(O)c4c3C2=O)NC(=O)C(C)=CC=C[C@H](C)[C@H](O)[C@@H](C)[C@@H](O)[C@@H](C)[C@H](OC(C)=O)[C@H]1C	–	-7.74% [at 9.22 µM]
N[C@@H](CC(=O)N1CCn2c(nnc2C(F)(F)F)C1)Cc1cc(F)c(F)cc1F	inactive	–
CCOC(=O)c1c(CSc2ccccc2)n(C)c2cc(Br)c(O)c(CN(C)C)c12	inactive	–
NC(=O)c1ccc(N(C(N)=O)c2c(F)cccc2F)nc1-c1ccc(F)cc1F	14.8 µM (active)	–

SMILES	Potency	activity change, negative = cytotoxic
CN1C(=O)C(Cc2c[nH]c3ccccc23)NC1=S (stereo not given)	inactive	–
CC1CCN(c2cc(N3CCN(C)CC3)ccc2NC(=O)c2cc(C#N)c[nH]2)CC1	inactive	–
CN(C)c1ccc(-c2nc3ncc(Cl)c(N4CCN(CC(=O)Nc5nccs5)CC4)c3[nH]2)cc1	inactive	–
NC1(C(=O)N[C@@H](CCO)c2ccc(Cl)cc2)CCN(c2ncnc3[nH]ccc23)CC1	14.8 µM (active)	–
O=C(c1ccc(F)c(F)c1Nc1ccc(I)cc1F)N1CC(O)([C@H]2CCCCN2)C1	18.7 µM (active)	–
CCN1CCN(c2ccc(Nc3cc(N(C)C(=O)Nc4c(Cl)c(OC)cc(OC)c4Cl)ncn3)cc2)CC1	inactive	–
CON(C)C(=O)N1N=C(c2cc(F)ccc2F)S[C@]1(CCCN)c1ccccc1	0.0015 µM (active)	–
CN(C)CCCNC(=O)c1ccc(-c2cc(O)c3ncccc3c2)cc1	inactive	–
CC1(COc2ccc3c(c2)ncn3-c2ccc3cccc(N4CCC(N)CC4)c3n2)COC1	0.0469 µM (active)	–
C=CC[N+]1([C@H]2C[C@H]3[C@@H]4CC[C@H]5C[C@H](O)[C@@H](N6CCOCC6)C[C@]5(C)[C@@H]4CC[C@]3(C)[C@H]2OC(C)=O)CCCC1	inactive	–
CC(C)=CCCC(C)=CCCC(C)=CCCC(C)=CCCC(C)=CCCC(C)=CCCC(C)=CCCC(C)=CCCC(C)=CCO	inactive	–
CNc1nc(Nc2ccc(C(=O)N3CCOCC3)cc2OC)ncc1Cl	inactive	–
CN(C)CCOc1ccc(C(=C(CCCl)c2ccccc2)c2ccccc2)cc1	inactive	–
COc1cc2nccc(Oc3ccc(NC(=O)Nc4cc(C)on4)c(Cl)c3)c2cc1OC	5.9 µM (active)	–
CCCCC[C@H](O)C=C[C@H]1[C@H](O)CC(=O)[C@H]1CC=CCCCC(=O)O	inactive	–
Cc1ccc(NC(=O)c2cccc(N(C)C)c2)cc1NC(=O)c1ccc(O)cc1	inactive	–
CN(C)CC[C@H](CSc1ccccc1)Nc1ccc(S(=O)(=O)NC(=O)c2ccc(N3CCN(Cc4ccccc4-c4ccc(Cl)cc4)CC3)cc2)cc1[N+](=O)[O-]	18.7 µM (active)	–
O=C1CCCC(=O)C1C(=O)c1ccc(C(F)(F)F)cc1[N+](=O)[O-]	inactive	–
C[C@@H]1O[C@@H](O[C@H]2CC[C@@]3(C)[C@H](CC[C@@H]4[C@H]3C[C@@H](O)[C@]3(C)[C@@H](C5=CC(=O)OC5)CC[C@]43O)C2)C[C@H](O)[C@@H]1O[C@H]1C[C@H](O)[C@H](O[C@H]2C[C@H](O)[C@@H](O)[C@@H](C)O2)[C@H](C)O1 (stereo in doubt)	0.27 µM (active)	–
Cc1cc(OCCCS(C)(=O)=O)cc(C)c1-c1cccc(COc2ccc3c(c2)OC[C@H]3CC(=O)O)c1	18.7 µM (active)	–
